Assay results: the GenesisPotency data set
The whole screen tested about 290,000 compounds, of which about 3,000 (1%) were called active. Cut-off read from the data, not from the text of the source: active = inhibition mostly above about 36% (no sharp cut-off); inactive = mostly below about 34%. The sample as a whole holds a higher share of actives than the screen did.

target: T1, Nucleotide-binding oligomerization domain-containing protein 1, Homo sapiens (UniProt Q9Y239); assay: inhibition of NOD1-driven NF-kB reporter – cell-based, luminescence, uHTS, primary screen (AID 1578)
T1 sequence (whole entry): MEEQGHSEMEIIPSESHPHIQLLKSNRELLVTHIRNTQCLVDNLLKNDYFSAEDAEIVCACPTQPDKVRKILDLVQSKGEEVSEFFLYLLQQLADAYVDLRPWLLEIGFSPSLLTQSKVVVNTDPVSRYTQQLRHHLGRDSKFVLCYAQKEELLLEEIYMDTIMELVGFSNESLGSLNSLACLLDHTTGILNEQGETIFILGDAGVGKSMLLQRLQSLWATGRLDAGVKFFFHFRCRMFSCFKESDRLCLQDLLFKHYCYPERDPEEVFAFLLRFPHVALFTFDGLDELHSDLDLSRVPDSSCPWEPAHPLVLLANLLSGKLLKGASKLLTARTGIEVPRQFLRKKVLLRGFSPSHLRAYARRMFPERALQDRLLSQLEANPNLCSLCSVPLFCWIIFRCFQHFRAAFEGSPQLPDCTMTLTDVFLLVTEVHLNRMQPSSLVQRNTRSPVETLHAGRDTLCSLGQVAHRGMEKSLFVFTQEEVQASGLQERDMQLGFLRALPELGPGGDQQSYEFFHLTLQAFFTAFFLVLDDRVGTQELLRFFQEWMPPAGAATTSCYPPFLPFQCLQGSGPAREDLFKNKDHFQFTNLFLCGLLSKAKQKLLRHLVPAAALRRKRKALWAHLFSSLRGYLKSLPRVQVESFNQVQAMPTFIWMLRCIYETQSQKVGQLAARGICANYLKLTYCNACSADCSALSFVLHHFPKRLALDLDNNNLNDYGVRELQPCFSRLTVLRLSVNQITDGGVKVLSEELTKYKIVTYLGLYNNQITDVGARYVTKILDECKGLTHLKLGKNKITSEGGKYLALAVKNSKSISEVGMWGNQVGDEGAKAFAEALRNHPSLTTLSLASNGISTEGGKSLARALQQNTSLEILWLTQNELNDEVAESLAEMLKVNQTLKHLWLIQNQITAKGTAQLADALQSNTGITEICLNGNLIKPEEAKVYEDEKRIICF

outcome, active:
COc1cccc(CN(C)C(=O)c2cc(COc3ccc4ncccc4c3)on2)c1, COc1ccccc1CN(Cc1nc2ccccc2c(=O)[nH]1)S(=O)(=O)c1ccc2ccccc2c1, N#C/C(=C(/O)COC(=O)CSc1ccc2ccccc2c1)c1nc2ccccc2[nH]1, COc1ccc(-[n+]2c(C)cc(/C=C3\Sc4ccccc4N3C)cc2C)cc1.[I-], COc1ccc(Nc2cc(Nc3cc(OC)c(OC)c(OC)c3)ncn2)cc1, CC(C)NC(=O)c1sc(=S)n2c1[nH]c(=O)c1ccc(C(=O)NCCc3ccc(Cl)cc3)cc12, COc1cc(NS(=O)(=O)c2ccc3ccccc3c2)c2ncccc2c1, O=c1c(C(c2ccccc2)c2c(O)sc3ccccc3c2=O)c(O)sc2ccccc12, COc1ccc2c(C#N)c3ccccn3c2c1, Cc1ccc2oc(Nc3nc(-c4ccccc4)cc(=O)[nH]3)nc2c1, CC(=O)c1ccc(N2CCN(S(=O)(=O)c3ccc4c(c3)CC(C)N4C(C)=O)CC2)cc1 (stereo not drawn), C=CCSc1nsc(NC(=O)Nc2cccc(C(C)=O)c2)n1, c1cc(-c2nnc3sc(C4CCCCC4)nn23)ccn1, Cc1ccc(N(C(=O)CCl)C(C(=O)NC2CCCCC2)c2cccnc2)cc1C (stereo not drawn), O=[N+]([O-])c1nn(-c2ccc3c(c2)OCCO3)n(O)c1=Nc1ccccc1, C=CCN(CC=C)C(=S)NC(=O)c1ccc(-c2ccccc2)cc1, CCOC(=O)c1ccc(NC(=O)c2ccc(C)c(S(=O)(=O)N3CCOCC3)c2)cc1, Cc1ccc(-c2nn(-c3ccccc3)cc2/C=N/NC(=O)c2ccc(Br)o2)cc1, COc1cc(F)ccc1CN1CCC(C(=O)Nc2ccc(Oc3ccccc3)nc2)CC1, O=c1c2c(nc3c(-c4ccc(Cl)cc4)c[nH]n13)CCCC2, O=C(Nc1ccc(Cl)cn1)C1CCN(c2ncnc3c2nc2n3CCCCC2)CC1, O=C(N/N=C/c1ccccn1)c1ccc(Cl)c(Cl)c1, N#Cc1c2ccc(O)cc2n2ccccc12, Clc1ccc(-c2csc3ncnc(NCCN4CCOCC4)c23)cc1, Cc1ccc(NC(=O)/C=C/c2ccc([N+](=O)[O-])s2)c(C)c1, COc1cccc(C(=O)/C=C/Nc2ccc(S(=O)(=O)Nc3cccc(C(C)=O)c3)cc2)c1, COc1ccccc1C(=O)Nc1nc(-c2ccc(S(=O)(=O)N3CCOCC3)cc2)cs1, O=c1c2cc(Br)ccc2nc(-c2cccc(C(F)(F)F)c2)n1O, COc1ccc2cc3c(N)nn(C(=O)c4cccc([N+](=O)[O-])c4)c3nc2c1, CCCC1/C(=N/O)CC(c2ccccc2)NC1c1ccccc1 (stereo not drawn), CNc1nc(-c2ccc3c(c2)CCN3S(=O)(=O)c2ccccc2)c(C)s1, O=C1N/C(=N\N=C\c2ccccn2)SC1Cc1cccc(SC(F)F)c1 (stereo not drawn), Oc1ccc(CCNc2ncnc3ccc(Cl)cc23)cc1, O=C(Sc1cccc2cccnc12)c1ccc(F)cc1, Cc1nn(-c2ccccc2)c(Cl)c1C(=O)N1CCN(c2ncnc3c2cnn3-c2ccccc2)CC1, CCOc1ccc2c(c1)C(=NNC(=O)c1ccncc1)c1cc(OCC)ccc1-2, C/C(=N\NC(=O)C(c1ccccc1)c1ccccc1)c1ccccn1, Cc1ccccc1NC(=O)/C=C/c1ccc([N+](=O)[O-])s1, COc1ccccc1-c1nnc(Sc2nc([N+](=O)[O-])nn2C)o1, COc1ccc(NC(=O)/C(Cl)=C(/Cl)S(=O)Cc2ccccc2)cn1 (stereo not drawn), COc1ccc(Br)cc1/C=C/C(=O)c1ccc(NC(C)=O)cc1, COc1ccc(CN(C)Cc2nc(Cc3cccc(F)c3)no2)c2cccnc12, COc1ccccc1C(=O)Nc1nc2ccccc2[nH]1, O=[N+]([O-])c1ccc(NC(=S)NCCc2ccc(Cl)cc2)cc1, O=C(Nc1cc(C(F)(F)F)cc(C(F)(F)F)c1)Nc1cnn(-c2ccc([N+](=O)[O-])cc2)c1C(F)(F)F, Cc1ccc(S(=O)(=O)c2cc3cc(Br)ccc3oc2=O)cc1, COc1ccc(CCNC(=S)N2CCC(Cc3ccccc3)CC2)cc1OC, COC(=O)CCn1nnc(-c2ccc(C(C)C)cc2)n1, COc1ccc(-c2cc(C(F)(F)F)nc(S(=O)(=O)CCCC(=O)Nc3cccc(O)c3)n2)cc1OC, Cc1cc(C)cc(NC(=O)CSc2nnc(Cc3cccn3C)n2-c2ccc(F)cc2)c1, O=C(Nc1nnc(-c2ccccc2Cl)o1)c1ccc(S(=O)(=O)N2CCCCCC2)cc1, Cc1ccc(-c2csc(NC3OC(=O)c4ccccc43)n2)cc1 (stereo not drawn), COc1cccc(C(=O)Nc2ccc(Oc3cccc(C(F)(F)F)c3)nc2)c1, c1ccc(CCc2nn3c(-c4ccncc4)nnc3s2)cc1, COc1ccc(/C=C2\Sc3ccc(C(=O)N4CCN(Cc5ccccc5)CC4)cc3N(C)C2=O)cc1OC, O=C(Nc1nc(-c2cc(F)ccc2F)cs1)c1ccccn1, Cc1nn(Cc2ccc(Cl)cc2)c(C)c1NC(=O)c1noc2c1CCc1ccccc1-2, CC(NC(=O)OC(C)(C)C)C(=O)Oc1cc2oc(=O)cc(-c3ccccc3)c2cc1Cl (stereo not drawn), CCN1/C(=C/C=C/C=C/C=C/c2sc3ccccc3[n+]2CC)Sc2ccccc21.[I-], C=C1C(=O)O[C@@H]2C[C@@H](C)[C@@H]3C=CC(=O)[C@@]3(C)[C@@H](OC(C)=O)[C@H]12, COc1ccc2ncn(-c3ccccc3)c2c1, CCN(CC)S(=O)(=O)c1cccc(NC(=O)Nc2cccc(C(F)(F)F)c2)c1, Cc1ccccc1N(Cc1cc(=O)[nH]c2ccccc12)C(=O)CCl, O=C(COc1ccc(Cl)cc1Cl)Nc1ccc(C(=O)Nc2ccccc2C(=O)O)cc1, Cn1nccc1C(=O)NC1CCCc2c1cnn2-c1ccc(C(C)(C)C)cc1 (stereo not drawn), N=C1SCC(=O)N1c1ncc(Cc2ccccc2Cl)s1, Cc1nn(-c2ccccc2)c(Cl)c1CN(C(=O)CCl)c1ccc(Cl)cc1, Cc1ccc(NC(=O)C2CCCN(c3ncnc4c3nc3n4CCCCC3)C2)nc1 (stereo not drawn)
